This is a sample that favours compounds with a hit; in the whole collection about 21% have one here.
Pf growth 48h = inhibits P. falciparum growth in the first generation, 48 h; hit rate 5.9% among 310,000; AID 504832; Potency, µM (series often up to 28.7 µM), most hits filed as inhibitors; P. falciparum luciferase growth in erythrocytes, 48 h
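Growth was read as firefly luciferase luminescence after a 48 h, 37 C, 5% CO2 exposure of compounds to reporter-bearing P. falciparum cultures (0.1% parasitemia, 2% hematocrit final) in Albumax-supplemented RPMI 1640.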
Shiga toxin inh = blocks Shiga toxin action in Vero cells. hit rate 9.2% among 290,000. inhibition, % at 38.7 µM. Vero cells, Shiga toxin protein synthesis inhibition reporter. AID 2315; in the data active means inhibition mostly above about 28%, no sharp cut-off; inactive means mostly below about 43%
Cycloheximide cs = counter-screen hit for Shiga toxin inhibitors, cycloheximide; max response, %; hit rate 12% among 300,000; AID 2314; cell reporter, cycloheximide protein synthesis inhibition counterscreen; in the data active means max response mostly above about 13%, no sharp cut-off; inactive means mostly below about 14%; further: read at 38.3 µM for the half of the compounds with a filed dose
Pf growth 96h = P. falciparum growth inhibition at 96 hours | P. falciparum luciferase reporter growth, 96 h | hit rate 6.9% among 320,000 | Potency, µM (top dose mostly 28.7 µM), usual class: inhibitors | AID 504834
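Compounds incubated with erythrocytes infected by luciferase-expressing P. falciparum (2% hematocrit, 0.05% parasitemia final) for 96 hours, 37 C in 5% CO2. Growth inhibition scored as decreased luciferase luminescence.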
NS1 inh = blocks influenza NS1 protein function | Potency, µM (titrated, usually from 46.1 µM) | hit rate 0.4% among 270,000 | AID 2326; calls by dose curve; further: actives are rising curves; nearly all actives have a fitted effect of over 50% in size
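Read-out: OD600 growth recovery of NS1-expressing budding yeast. Cells grown overnight at 30C in -URA glucose medium, washed, resuspended and diluted 1:100 in 2% galactose assay medium, pH 6.0. Same strain lacking NS1 served as positive control.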
Of the large screens only hits and unclear results are named; the others gave an inactive call. Unless noted, the call rests on the fitted dose curve; in most records, active means well fitted inhibition curve with a large enough effect; inconclusive means small, poorly fitted or top-dose-only effect, or another doubt; inactive means no such curve, though single readings can be large or run the other way.

COc1cc(C2C(C#N)=C(N)N(Nc3ccccc3)C3=C2C(=O)CC(C)(C)C3)ccc1OCc1ccccc1 (configuration not stated)	Pf growth 48h 4.1µM, Pf growth 96h 2.9µM
COc1ccc(C(=O)Nc2nnc(CCc3ccccc3)s2)c(OC)c1	Pf growth 96h inconclusive
NS(=O)(=O)c1ccc(CCNC(=O)c2cc(-c3ccccc3)nc3ccccc23)cc1	none
Cc1ccc(OCCNC(=O)c2cccc(S(=O)(=O)NCc3ccccc3)c2)cc1	Pf growth 48h inconclusive (no result: Shiga toxin inh, Cycloheximide cs, NS1 inh)
CC[C@@]12C(=O)N(c3ccccc3)C(=O)N1[C@H](c1cccc(C)c1)[C@@H]1C(=O)N(Cc3ccccc3)C(=O)[C@@H]12	Pf growth 48h inconclusive, Pf growth 96h 6.6µM
O=C(c1ccc2c(c1)OCO2)N(c1ccc(Br)cc1)C1C=CS(=O)(=O)C1 (configuration not stated)	none
O=C(NCCNC(=O)c1cc(OCC(F)(F)F)ccc1OCC(F)(F)F)Nc1ccc(OC(F)(F)F)cc1	none
CC(=O)NC1(C(F)(F)F)C(=O)Nc2c1c(=O)[nH]c(=O)n2CCc1ccccc1 (configuration not stated)	none
COc1cc(NC(=O)COc2ccc(Cl)cc2)ccc1-c1cc2ccccc2oc1=O	Pf growth 48h inconclusive, Pf growth 96h 4.1µM, NS1 inh inconclusive
CCOc1ccccc1CNCCNCC(C)O (configuration not stated)	Pf growth 96h 9.3µM
CCOP(=O)(OCC)c1nc(-c2ccc(Cl)cc2Cl)oc1N1CCOCC1	Pf growth 48h inconclusive, Pf growth 96h inconclusive
O=C(CCc1ccccc1Cl)Nc1cc2c(cc1C(=O)O)OCCCO2	none (no result: Shiga toxin inh, Cycloheximide cs, NS1 inh)
CCn1cc(S(=O)(=O)N2CCN(Cc3cccc(Cl)c3)CC2)cn1	none
Cc1ccc(C(=O)NC(O)C(Cl)Cl)cc1 (configuration not stated)	none
O=C(CN1C(=O)CCS(=O)(=O)c2ccccc21)Nc1cccc(Cl)c1	Pf growth 48h inconclusive
CCc1ccc(N(C(=O)c2csnn2)C(C(=O)NC(C)(C)C)c2cccnc2)cc1 (configuration not stated)	Pf growth 48h inconclusive, Pf growth 96h inconclusive
CCOC(=O)c1sc(=NC(=O)C2CC2)n(C)c1C	Pf growth 96h inconclusive (no result: NS1 inh)
CCOc1ccc(-n2c(Cc3cc(=O)[nH]c(=O)[nH]3)nnc2SC(C)C(=O)OC)cc1 (configuration not stated)	Pf growth 96h 9.28µM (no result: Pf growth 48h)
CCc1cc2c(=O)c(-c3nc4ccccc4[nH]3)coc2cc1OC(=O)N1CCOCC1	Cycloheximide cs 24
Cc1c(C(=O)NCCCN2CCOCC2)oc2c1C1(CCC2)SCCS1	Shiga toxin inh active
O=C1Nc2ccccc2/C1=N/c1sc2c(c1C(=O)NCCc1ccccc1)CCCC2	Pf growth 48h inconclusive, Shiga toxin inh 39
CC(c1ccon1)N(C)C(=O)c1ccc2nc(Cc3cccc(Cl)c3)oc2c1 (configuration not stated)	Pf growth 96h inconclusive
COc1cccc(-c2ccc(SCC(=O)N3CCOCC3)nn2)c1	none (no result: NS1 inh)
O=C(/C=C/c1ccccc1Cl)NCCCn1ccnc1	none
CC[C@H](NC(C)C)[C@H](O)c1ccc(O)c2[nH]c(=O)ccc12	Pf growth 96h 0.24µM (no result: Shiga toxin inh, Cycloheximide cs, NS1 inh)
CSc1nnc(N2C(=O)C(O)=C(C(=O)c3ccc(C)o3)C2c2ccc(C)cc2)s1 (configuration not stated)	Shiga toxin inh 95, Cycloheximide cs 35
COc1cccc(CN2C(=O)NC3(CCCCCC3)C2=O)c1	none
O=C(Cn1cnc2ccccc2c1=O)c1ccc2c(c1)OCCO2	Shiga toxin inh 70, Cycloheximide cs 50
Cc1cccc(N2C(=O)NC(=O)/C(=C\c3cnc(-c4ccccc4)nc3)C2=O)c1	Cycloheximide cs 13.7, Pf growth 96h inconclusive
Fc1cccc(Cc2noc(CN3CCCN(C4Cc5ccccc5C4)CC3)n2)c1	none
CCS(=O)(=O)c1ccc2oc(Nc3ccc(OC)c(OC)c3)nc2c1	none
O=C(NCCCN1CCCC1=O)Nc1ccc(F)c(Cl)c1	Cycloheximide cs 47
CCCn1nnc(NC(=S)NC(=O)c2ccc(-c3ccc(Br)cc3)o2)n1	Pf growth 96h inconclusive
CCCCNC1c2ccccc2C(=O)N1Cc1ccccc1 (configuration not stated)	Pf growth 96h inconclusive
O=C(Nc1ccc(S(=O)(=O)N2CCOCC2)cc1)c1ccccc1Br	Pf growth 96h inconclusive
Cc1ccc(N(CCC#N)C(=O)CCl)cc1C	Pf growth 48h 9.3µM, Pf growth 96h inconclusive
Cc1nc(N2CCCCC2)c2c(C)c(C(=O)Nc3cccc(C(F)(F)F)c3)sc2n1	Pf growth 48h 2.6µM (no result: NS1 inh)
COC(=O)c1cc(C)cc(=O)o1	none
CSCc1ccc(C(=O)NCCSc2ccc(Br)cc2)cc1	Shiga toxin inh 103, Cycloheximide cs 55
COc1ccc(-c2cccc([C@H]3[C@@H]4C=CC[C@@H](C)[C@@H]4C(=O)N3Cc3ccccc3)c2)cc1	none (no result: Pf growth 48h, Pf growth 96h, NS1 inh)
CCCCCC(=O)N/N=C(\C)c1ccccn1	Pf growth 48h 1.7µM, Pf growth 96h inconclusive
Cc1ccc2nc(N3C(=O)C(O)=C(C(=O)c4ccco4)C3c3ccc(O)cc3)sc2c1 (configuration not stated)	Cycloheximide cs 16, Pf growth 96h inconclusive, NS1 inh inconclusive
CC(=O)c1cc2c(cc1NC(=O)CCc1ccccc1)OCO2	Cycloheximide cs 24
Cc1ccc2nc(-c3ccc(NC(=O)CSc4ccccc4)cc3)[nH]c2c1	Pf growth 48h inconclusive, Shiga toxin inh active, Cycloheximide cs 33.4, Pf growth 96h inconclusive
Cc1nn(CC(=O)Nc2ccccn2)c(C)c1[N+](=O)[O-]	Pf growth 96h inconclusive
CCc1n[nH]c(=S)n1/N=C/c1cc(OC)cc([N+](=O)[O-])c1O	none (no result: NS1 inh)
CC(C)c1cccc(O)c(=O)c1	Pf growth 48h 2.94µM, Pf growth 96h 3.29µM
COc1ccc(OCCNC(=O)c2ccc(C)cc2)cc1	Shiga toxin inh 56, Cycloheximide cs 29, Pf growth 96h 2.9µM
CC(C)(C)C(=O)NC1CC2CCCC(C1)N2C(=O)Nc1ccccc1 (configuration not stated)	Pf growth 48h inconclusive, Pf growth 96h inconclusive
CN(C)c1ccc(-c2cccc(C3CC=CC4C3C(=O)N(Cc3ccccc3)C4c3ccc4ccccc4c3)c2)cc1 (configuration not stated)	Pf growth 48h 9.3µM, Pf growth 96h inconclusive
Cc1noc(C)c1NC(=O)NCCN1CCN(Cc2ccccc2)CC1	none
CCOC(=O)c1cc2ccc3ccccc3c2s1	Shiga toxin inh 75, Cycloheximide cs 48
O=C1NC(=S)N(C(=O)c2ccc(F)cc2)/C1=C/c1ccccc1	Cycloheximide cs 14.4
CC(=O)c1ccc(N2CCN(S(=O)(=O)c3cc4c(cc3C)NC(=O)CO4)CC2)cc1	Pf growth 48h inconclusive
CCN(CC)S(=O)(=O)c1ccc2oc(Nc3ccccc3)nc2c1	Shiga toxin inh 79, Cycloheximide cs 30, Pf growth 96h inconclusive
NS(=O)(=O)c1ccc(CCNC(=O)C2CCN(S(=O)(=O)c3cccc4cccnc34)CC2)cc1	none
CC1=CC(C)(C)Nc2ccc(C)cc21	Pf growth 48h inconclusive, Pf growth 96h inconclusive
COc1ccc(-c2noc(CN(C)CCC3CCCCO3)n2)cc1 (configuration not stated)	Pf growth 48h inconclusive

Screens (PubChem)
